According to the supplement of paper PMC9877034:
Counter-ions that a name gives are not always drawn. The full ranking holds about 1,000 compounds; the median of “cFRET/donor change relative to DMSO, normalised to beta-lapachone positive control (supercomplex I-IV assembly)” is about 0.18, and the lowest 2% start at about -1. The full list was thinned out, with the lowest values kept by preference.

Test system: C2C12 (NDUFB8-AcGFP / COX8A-DsRed-Monomer FRET reporter)
Assay: cFRET/donor change relative to DMSO, normalised to beta-lapachone positive control (supercomplex I-IV assembly) (fraction of beta-lapachone effect); higher = more respiratory supercomplex assembly
Settings: 40 µM; 24 h
Experimental: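 Cells were treated with 40 uM compound for 24 h and imaged on an IN Cell Analyzer 6000. Corrected FRET was divided by donor signal (cFRET/donor) and measured in two replicate experiments. The score is (mean cFRET/donor of compound - mean DMSO) / (mean beta-lapachone 40 uM - mean DMSO). Compounds flagged for prominent cell death, abnormal morphology or decreased cell number were excluded.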

| SMILES | cFRET/donor change |
| --- | --- |
| COCCOc1cc2ncnc(Cl)c2cc1OCCOC | 0.0633 |
| CCN(CC)CCOc1ccc(Nc2ncc3cc(-c4c(Cl)cccc4Cl)c(=O)n(C)c3n2)cc1 | -5.45 |
| N=C(N)c1ccc(OCCCCCOc2ccc(C(=N)N)cc2)cc1 [Pentamidine isethionate] | 0.191 |
| C=C(c1ccc(C(=O)O)cc1)c1cc2c(cc1C)C(C)(C)CCC2(C)C [Bexarotene] | 0.499 |
| Cc1cc(C)c(/C=C2\C(=O)Nc3ccccc32)[nH]1 | -2.59 |
| Nc1cc2c(ncn2CCOCP(=O)(O)O)c(=O)[nH]1 [PMEG hydrate] | 0.0365 |
| CC(C)NCC(O)c1ccc(O)c(O)c1 (single isomer, unassigned; (-)) [(-)-Isoproterenol hydrochloride] | 0.53 |
| N=c1ccn2c(n1)O[C@H]1[C@H](O)[C@@H](CO)O[C@H]12 [Ancitabine hydrochloride] | -0.0397 |
| COc1cc2ncnc(Nc3cccc(Cl)c3)c2cc1OC [Tyrphostin AG 1478] | 0.19 |
| CCCCC1(C2CCCC2)Cc2cc(OCC(=O)O)c(Cl)c(Cl)c2C1=O (stereo in doubt) [R(+)-Butylindazone] | 0.322 |
| c1ccc2c(c1)CC(N1CCN(c3cccc4c3OCCO4)CC1)C2 | 0.201 |
| C=CC1=C(C)c2cc3[nH]c(cc4nc(cc5[nH]c(cc1n2)c(C)c5CCC(=O)O)C(CCC(=O)O)=C4C)c(C)c3C=C [Protoporphyrin IX disodium] | 3.12 |
| O=C(Nc1cccnc1)N1CCC(Cc2cccc(Oc3ccc(C(F)(F)F)cn3)c2)CC1 [PF 3845 hydrate] | 0.494 |
| CN(C)CCCc1cc(C(=O)Nc2ccc(-c3ccncc3)cc2)ccc1O | 0.377 |
| CO[C@H]1C[C@@H]2CC[C@@H](C)[C@@](O)(O2)C(=O)C(=O)N2CCCC[C@H]2C(=O)O[C@H]([C@H](C)C[C@@H]2CC[C@@H](OC(=O)C(C)(CO)CO)[C@H](OC)C2)CC(=O)[C@H](C)/C=C(\C)[C@@H](O)[C@@H](OC)C(=O)[C@H](C)C[C@H](C)/C=C/C=C/C=C/1C [Temsirolimus] | -0.55 |
| COc1cc(Nc2c(C#N)cnc3cc(OCCCN4CCN(C)CC4)c(OC)cc23)c(Cl)cc1Cl [Bosutinib] | 0.241 |
| COc1ccc(-c2cc(=O)c3c(O)c(OC)c(OC)cc3o2)cc1O [Eupatorin] | 0.395 |
| C[C@@H](O)[C@H]1C(=O)N2C(C(=O)O)=C(SCCNC=N)C[C@H]12 [Imipenem monohydrate] | 0.461 |
